This note sets out measurements from PubChem BioAssay (EPA / NIEHS).

Several values for one entry are separate records, joined by “and”; a condition that tells them apart may be missing. Equal values may be shown once. The source holds several records for some structures; these can differ, active in one and inactive in another. Activity calls are given as the source filed them. Rule for the calls: active = hit-call score of the fitted dose curve at least 0.9, where 1 is the maximum; inactive = score below 0.9.

Read-out in this experiment: Interferon-inducible T-cell alpha chemoattractant (ITAC), CXCL11 (gene 6373)
The experiment is described as follows: BSK_BE3C_ITAC: BioMAP Diversity Plus: BE3C Assay for Interferon-inducible T-cell alpha chemoattractant (ITAC) Biomarker Activity (AID 2284279). As to conditions: primary human bronchial epithelial cells. The procedure:
BSK_BE3C is a cell-based, multiplexed-readout assay that uses bronchial epithelial cell, a human lung primary cell, with measurements taken at 24 hours after chemical dosing in a 96-well plate.BSK_BE3C_ITAC is an assay component measured in the BSK_BE3C assay. It measures I-TAC antibody related to regulation of gene expression using ELISA technology.Data from the assay component BSK_BE3C_ITAC was analyzed at the endpoint, BSK_BE3C_ITAC, in the positive analysis fitting direction relative to DMSO as the negative control and baseline of activity. Using a type of binding reporter, gain or loss-of-signal activity can be used to understand protein changes. To generalize the intended target to other relatable targets, this assay endpoint is annotated to the 'cytokine' intended target family, where the subfamily is 'chemotactic factor'.
The levels of cell surface (or secreted, indicated by the prefix "s") biomarker endpoints were measured by ELISA. Overt cytotoxicity to cells in confluent adherent cultures (all systems other than the BT system) was assessed by measuring total protein levels using sulforhodamine B (SRB) staining in parallel cultures at the time of biomarker measurements, indicated as SRB endpoints. For proliferation assays for adherent cell types, individual cell types are cultured at sub-confluence and relative cell numbers quantified by SRB staining at time points optimized for each system (48 h: 3C and CASM3C systems; 72 h: BT and HDF3CGF systems; 96 h: SAg system). SRB was performed by staining cells with 0.1% SRB after fixation with 10% TCA and reading wells at 560 nm.Viability and proliferation of PBMC (T cells) was quantified by Alamar Blue reduction for the SAg and BT systems. For PBMC viability (referred to as PBMC Cytotoxicity within the assay endpoint names), cells were plated (75,000/well in a 96-well plate) and then chemical samples added for 1 h before addition of activators, SEB and TSST-1 (20 ng/mL final concentration each). Cells were incubated for 90 h. Then, Alamar Blue (20 uL/well) (Invitrogen, Cat DAL1100) was added for 6 h, and the plates were read with a fluorescence microplate reader at 546/580 nm (excitation/emission). For PBMC proliferation, cells were plated and activated as above but incubated for only 16 h prior to addition of Alamar Blue. Plates were read after 6 h.
As to `NC(=O)C(F)(F)C(F)(F)F`, the result was inactive. Same read-out and setting: next, `OCC(F)(F)OC(F)(F)C(F)(F)OC(F)(F)C(F)(F)OC(F)(F)F`: “inactive”. As usually defined, the AC50 is the concentration giving half of the maximal activity seen. `OCC(F)(F)OC(F)(F)C(F)(F)OC(F)(F)C(F)(F)OC(F)(F)CO`: the AC50 is 30 µM (active) and the result was inactive.

Turning to `C=CC(=O)OCC(F)(F)C(F)F`, the result was inactive. Regarding `COP(=O)(CCC(=O)NCO)OC`, the result was inactive. For the compound `O=C(O)C(F)(OC(F)(F)C(F)(F)C(F)(F)F)C(F)(F)F` (stereo unspecified), the result was inactive. On the same count and under the same terms, the entry for `O=C(O)C=CC(F)(C(F)(F)F)C(F)(F)F` is “inactive”. The same measure, in the same setting: next, `O=S(=O)(F)C(F)(F)C(F)(F)C(F)(F)C(F)(F)C(F)(F)C(F)(F)C(F)(F)C(F)(F)F`: “inactive”. Still for that read-out and setting: next, `OCC(F)(F)OC(F)(F)C(F)(F)OC(F)(F)CO`: “inactive”. In the case of `O=C(O)C(F)(F)OC(F)(F)C(F)(F)OC(F)(F)F`, the outcome was inactive.

With `FC(F)(F)C(F)(C(F)(F)F)C(F)(F)C(F)(F)CC1CO1` (stereo unspecified), the outcome was inactive. Turning to `CC(O)C(F)(F)C(F)(F)F` (stereo unspecified), the outcome was inactive. Regarding `O=C(O)C(F)(F)OC(F)(F)C(F)(F)OC(F)(F)C(=O)O`, the result was inactive. Turning to `COC(=O)C(F)(F)C(F)(F)OC(F)(C(F)(F)F)C(F)(F)OC(F)=C(F)F` (stereo unspecified), the AC50 was 3.93 µM (active) and 4.84 µM (active). Consider `O=C(O)C(F)(F)C(F)(F)C(=O)O`, for which the result was inactive.
